Measured values as given in PubChem BioAssay (NCATS).
Where “and” joins values, the source holds several entries; their conditions need not be identical. Identical values can stand only once. Records with an inconclusive call do not appear. Calls of active or inactive are those of the source. Calls follow the shape of the dose curve; as a rule, active = well fitted curve in the direction sought with a large enough effect; inconclusive = small, poorly fitted or top-dose-only effect, or another doubt; inactive = no such curve, though single readings can be large; an effect the other way counts as inactive or inconclusive.

Tests used:
[1] = OV-KATE Cancer Cell Toxicity qHTS against the NCATS CANVASS Library (AID 1347345); also: potency is read from the fitted curve at half-maximal effect
Summary of the method: (§1)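 Cells were seeded at 1000 per well, allowed 4 h at 37 degrees C/5% CO2, then pin-treated with an 11-point compound series. After 72 h, viability was read as CellTiter-Glo luminescence following 15min at room temperature.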

[2] = A2780 Cisplatin Sensitive Ovarian Cancer Cell Toxicity qHTS against the NCATS CANVASS Library (AID 1347353); also: nearly all actives have a fitted effect of over 60% in size; also: potency is read from the fitted curve at half-maximal effect
Summary of the method: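 Cells are plated at 750 per well and rest for 4 hours. Compounds are added across eleven concentrations, and incubated 72 hours before ATP is quantified by luminescence.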

[3] = HEK-293 Cancer Cell Toxicity qHTS against the NCATS CANVASS Library (AID 1347355); also: nearly all actives have a fitted effect of over 65% in size; also: potency is read from the fitted curve at half-maximal effect
Summary of the method: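 First, 1000 cells go into each well and rest for 4 hours. Next, an 11-point dilution range is pinned in. Plates then incubate 72 hours before CellTiter-Glo addition and luminescence reading.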

[4] = HEK293 24hr Apoptosis Induction qHTS against the NCATS CANVASS Library (AID 1347359)
Summary of the method: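 HEK293 cells, 500 per well, exposed to an 11-point compound series for 24 hours at 37 degrees C. Caspase 3/7 activity read by Caspase-Glo luminescence (DEVD substrate) after 15 min at room temperature.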

[5] = KB-8-5-11 Cancer Cell Toxicity qHTS against the NCATS CANVASS Library (AID 1347364); also: nearly all actives have a fitted effect of over 75% in size; also: potency is read from the fitted curve at half-maximal effect
Summary of the method: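 Terse: KB-8-5-11, 500 cells/well, 72 hr, 37C/5% CO2, 11-pt titration, CellTiter-Glo readout; confirmatory runs ± 1uM tariquidar in medium.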

[6] = KB-3-1 Cancer Cell Toxicity qHTS against the NCATS CANVASS Library (AID 1347366); also: nearly all actives have a fitted effect of over 75% in size; also: potency is read from the fitted curve at half-maximal effect
Summary of the method: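 KB-3-1 cells (500/well) in DMEM with 10% FBS were exposed to compounds for 72 h at 37C. Viability was read by CellTiter-Glo luminescence.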

[7] = G06 Cancer Cell Toxicity qHTS against the NCATS CANVASS Library (AID 1347368); also: nearly all actives have a fitted effect of over 60% in size; also: potency is read from the fitted curve at half-maximal effect
Summary of the method: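 Cells were plated at 500 per well, then compounds were added over an 11-point range. After 72 hr at 37C, CellTiterGlo was added and luminescence measured as ATP content.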

[8] = qHTS for ATAD5 Antagonist screened against the NCATS CANVASS Library (AID 1347370); also: nearly all actives have a fitted effect of over 65% in size; also: potency is read from the fitted curve at half-maximal effect
Summary of the method: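 Compounds (11-point) co-dosed with 10 µM 5-FUrd for 16 h at 37 °C onto HEK293T-ATAD5 luciferase reporter cells. Viability measured by CellTiter-Fluor fluorescence, then ATAD5 reporter signal by luminescence.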

[9] = qHTS for Hypoxia signaling pathway (HIF-1) antagonists against the NCATS CANVASS Library (AID 1347374); also: nearly all actives have a fitted effect of over 60% in size; also: potency is read from the fitted curve at half-maximal effect
Summary of the method: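 Antagonism scored as loss of CoCl2-driven (60 uM stock added) HRE beta-lactamase signal, read by CCF4 FRET at 460/530 nm. Compounds were tested in an 11-point series on ME-180 reporter cells for 17 hrs at 37C, with parallel CellTiter-Glo cytotoxicity.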

[10] = qHTS for Hypoxia signaling pathway (HIF-1) agonists against the NCATS CANVASS Library (AID 1347375)
Summary of the method: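 Cells plated and rested 5 h, compounds pinned in DMSO across 11 concentrations, incubated 17 h at 37C, loaded with CCF4-AM for 2 h, fluorescence read at 460 and 530 nm, then CellTiter-Glo luminescence measured for viability and normalization.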

[11] = Cytotoxicity qHTS for assessment of Hepg2 cells membrane integrity screened against the NCATS CANVASS Library (AID 1347387)
Summary of the method: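 Cells were seeded at 2000 per well and left overnight to attach. Compounds were pin-transferred to give 0.59 nM - 46 uM in an 11-point series and incubated 5 hr at 37C. CytoTox-ONE reagent was added and, after 10 min at room temperature, fluorescence (ex 560, em 590 nm) was read.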

[12] = qHTS for Activators of p53 Stress Response Pathway screened against the NCATS CANVASS Library (AID 1347388); also: potency is read from the fitted curve at half-maximal effect
Summary of the method: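 p53RE-bla HCT-116 cells (4000/well) were pre-incubated for 5 h, then treated with compound (11 points) for 16 h at 37C. After 2 h with CCF4, the 460/530 nm ratio gave reporter activation; CellTiter-Glo measured viability.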

[13] = Secretion counterscreen for inhibitors of the SERCaMP assay screened against the NCATS CANVASS Library (AID 1347390);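 also: light from luciferase secreted into medium read as a measure of general secretion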; also: potency is read from the fitted curve at half-maximal effect
Summary of the method: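 SH-SY5Y cells with constitutively secreted GLuc reporter, 1000 cells/well, treated 20 h at 37C with compounds at 0.001 - 77 uM final; secreted luciferase read as luminescence after coelenterazine; Brefeldin A as positive control.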

[14] = qHTS for activators of Nrf2/ARE signaling pathway screened against the NCATS CANVASS Library (AID 1347391); also: nearly all actives have a fitted effect of over 60% in size; also: potency is read from the fitted curve at half-maximal effect
Summary of the method: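 Beta-lactamase reporter signal, read as 460 and 530 nm emission under 405 nm excitation after 2 h CCF4 loading, reflected ARE activation in HepG2 cells treated 16 h with an 11-point series.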

[15] = qHTS for inhibitors of ER calcium dysfunction: SERCaMP assay screened against the NCATS CANVASS Library (AID 1347393); also: nearly all actives have a fitted effect of over 40% in size; also: potency is read from the fitted curve at half-maximal effect
Summary of the method: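 SH-SY5Y GLuc-SERCaMP, 1000 cells/well, 4 h attach; cpd 16 h, 37C/5% CO2; thapsigargin (added as 6x 600 nM) 4 h; coelenterazine; luminescence. Reduced reporter release = ER Ca stabilization.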

[16] = SW1088 Cancer Cell Toxicity qHTS against the NCATS CANVASS Library (AID 1347350); also: nearly all actives have a fitted effect of over 75% in size; also: potency is read from the fitted curve at half-maximal effect
Summary of the method: as §1

[17] = target: Nuclear receptor subfamily 1 group I member 3 (Homo sapiens) (UniProt Q14994); assay: qHTS for Constitutive Androstane Receptor (CAR) Agonist screened against the NCATS CANVASS Library (AID 1347373);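 also: every well also contained 1.5 µM PK11195 alongside the test compound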; also: potency is read from the fitted curve at half-maximal effect
Summary of the method: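 Cells were plated and allowed to attach for 4hr, then dosed with compound in an 11-point series alongside 1.5uM PK11195. After 24hr at 37C, viability was measured fluorometrically and CAR-driven CYP2B6 reporter luminescence was recorded.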

[18] = qHTS assay for small molecule disruptors of mitochondrial membrane potential screened against the NCATS CANVASS Library (AID 1347389); also: nearly all actives have a fitted effect of over 60% in size; also: potency is read from the fitted curve at half-maximal effect
Summary of the method: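 Mitochondrial depolarization in HepG2 cells is scored as a falling aggregate-to-monomer fluorescence ratio after 1 hr compound exposure and 30 min staining with Mito-MPS dye at 37C, each compound tested as an 11-point titration.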

[19] = qHTS for activators of dead-cell proteases activity screened against the NCATS CANVASS Library (AID 1347392);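 also: luminescence from protease leaking out of membrane-damaged cells cleaving impermeant substrate; rising signal means more cytotoxicity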
Summary of the method: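 HepG2, 2000 cells/well, 18 h attach; cpd 11-pt, 5 h 37C 5% CO2; CytoTox-Glo (AAF-aminoluciferin) 15 min RT; luminescence read.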

Measured: Potency

Sequence of Nuclear receptor subfamily 1 group I member 3 (Homo sapiens) (Q14994 whole entry, looked up): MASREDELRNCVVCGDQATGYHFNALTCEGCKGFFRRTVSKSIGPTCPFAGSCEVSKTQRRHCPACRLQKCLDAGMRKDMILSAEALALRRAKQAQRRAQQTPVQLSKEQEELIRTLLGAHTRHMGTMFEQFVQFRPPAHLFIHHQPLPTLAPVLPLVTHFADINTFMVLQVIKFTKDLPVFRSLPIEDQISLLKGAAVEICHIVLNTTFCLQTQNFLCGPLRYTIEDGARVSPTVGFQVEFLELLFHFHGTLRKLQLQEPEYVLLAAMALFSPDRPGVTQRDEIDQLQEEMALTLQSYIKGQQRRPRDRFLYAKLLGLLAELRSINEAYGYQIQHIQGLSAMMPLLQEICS

COC(=O)[C@@]1(C)CCC[C@]2(C)c3cc(OC)ccc3CC[C@@H]12
inactive: [1] | [2] | [3] | [4] | [5] | [6] | [7] | [8] | [9] | [10] | [11] | [12] | [13] | [14] | [15]

COc1cc2oc3ccccc3c(=O)c2cc1OC
active: [17] 38.2 µM | [14] 3.41 µM
inactive: [1] | [16] | [4] | [6] | [8] | [9] | [10] | [11] | [18] | [13] | [19]

CC[C@H]1[C@@H](C)[C@@H](c2cc(OC)c(OC)cc2OC)[C@H](C)[C@@H](c2cc(OC)c(OC)cc2OC)[C@@]12C=C(OC)C(=O)C=C2OC
active: [16] 11.9 µM | [2] 9.35 µM | [3] 14.8 µM | [5] 29.6 µM | [15] 0.86 µM
inactive: [17] | [10] | [11] | [19]

CO[C@@H]1[C@H](O)[C@@H](C)O[C@@H](OC[C@@H]2C(C)OC(=O)/C=C/[C@H](C)C(O[C@@H]3O[C@H](C)CC4(OC(=O)O[C@@H]4C)C3O)[C@@H](C)CC(C)C(=O)/C=C/[C@H]3OC23)[C@@H]1OC (some centres undefined)
inactive: [16] | [5] | [17] | [10] | [11] | [12] | [18] | [13]
active: [2] 11.8 µM | [3] 20.9 µM | [7] 16.6 µM | [8] 16.6 µM | [9] 18.8 µM | [14] 3.71 µM | [15] 8.6 µM

C[C@H](c1cnc(N)[nH]1)c1ccc(O)c2[nH]cc(-c3cnc(-c4c[nH]c5ccccc45)c(=O)[nH]3)c12
inactive: [1] | [16] | [2] | [5] | [6] | [8] | [17] | [13] | [14] | [19]

O=C1CCC(=O)N(O)CCCCCNC(=O)CCC(=O)N(O)CCCCCNC(=O)CCC(=O)N(O)CCCCCN1
active: [2] 26.4 µM | [7] 8.33 µM
inactive: [16] | [4] | [5] | [8] | [17] | [9] | [11] | [12] | [18] | [13] | [14] | [19] | [15]

CC[C@@H](c1cc(OC)c(OC)cc1OC)[C@H](C)[C@@H](/C(C)=C/c1cc(OC)c(OC)cc1OC)c1cc(OC)c(OC)cc1OC
inactive: [1] | [5] | [6] | [7] | [17] | [11] | [12] | [13] | [19]
active: [16] 11.9 µM | [2] 14.8 µM and 20.9 µM | [3] 16.6 µM | [8] 13.2 µM | [18] 23.4 µM and 20.9 µM | [15] 2.43 µM and 19.3 µM

COc1cc(C2C3=C(Cc4cc5c(cc42)OCO5)C(=O)OC3)cc(OC)c1OC (centres undefined)
inactive: [1] | [16] | [4] | [8] | [17] | [9] | [10] | [11] | [12] | [18] | [13] | [19] | [15]
active: [2] 0.0833 µM | [3] 0.059 µM | [5] 0.105 µM | [6] 0.105 µM | [7] 0.0935 µM

C/C1=C/[C@@H](C)[C@H](O)C/C=C/CC/C=C/C(=O)O[C@@H]1[C@H](C)C(=O)CCCC1CC(=O)NC(=O)C1
active: [2] 10.5 µM | [3] 20.9 µM | [7] 4.69 µM | [8] 20.9 µM | [9] 18.8 µM
inactive: [1] | [16] | [4] | [5] | [6] | [17] | [10] | [11] | [12] | [18] | [19] | [15]

C[C@H]1CCC2(OC1)O[C@H]1C[C@H]3[C@@H]4CC(=O)[C@]5(O)C[C@H](O)CC[C@@]5(C)[C@H]4CC[C@@]3(C)[C@H]1[C@H]2C (some centres undefined)
inactive: [1] | [4] | [6] | [8] | [11] | [18] | [13] | [19]
active: [12] 23.4 µM | [14] 2.09 µM

CC[C@@H]1[C@H](C)[C@H](c2cc(OC)c(OC)cc2OC)[C@@H](C)[C@H](c2cc(OC)c(OC)cc2OC)[C@]12C=C(OC)C(=O)C=C2OC
inactive: [17] | [14]
active: [16] 21.1 µM | [3] 26.4 µM | [8] 23.4 µM

C[C@H](CCC(O)C(C)(O)CO)[C@@]1(O)CC[C@@]2(C)C3=C(CC[C@@]21C)[C@@]1(C)CCC(OC(=O)CCC(=O)O)C(C)(C)[C@@H]1CC3 (some centres undefined)
active: [9] 14.9 µM
inactive: [1] | [2] | [3] | [5] | [6] | [7] | [8] | [17] | [12] | [13] | [19] | [15]

CC(C)[C@@H]1CC(=O)c2coc3c2[C@H]1C[C@@H](C)C3=O
inactive: [1] | [7] | [8] | [17] | [10] | [11] | [12] | [13] | [19] | [15]

C=C1C(=O)O[C@H]2[C@H]1CCC(C)=C1CC[C@@](C)(O)[C@@H]12
active: [1] 11.8 µM | [16] 14.9 µM | [2] 4.18 µM | [3] 9.35 µM | [5] 23.5 µM | [7] 16.6 µM | [13] 34.3 µM | [14] 0.186 µM | [15] 2.72 µM
inactive: [4] | [17] | [11] | [12] | [19]

C/C(=C\[C@H](C)C(=O)C[C@H](O)CC1CC(=O)NC(=O)C1)[C@@H]1OC(=O)CCCC/C=C/[C@@H](O)C[C@@H]1C
inactive: [16] | [4] | [5] | [17] | [18] | [19] | [15]
active: [2] 2.35 µM | [3] 9.35 µM | [6] 9.35 µM | [7] 2.96 µM | [8] 7.41 µM | [9] 4.2 µM | [13] 9.65 µM | [14] 7.41 µM
